Tau fibril FP: qHTS for Inhibitors of Tau Fibril Formation, Fluorescence Polarization; Microtubule-associated protein tau (Homo sapiens), P10636; K18 P301L tau heparin fibrillization, Alexa594 FP, 6 h; Potency, µM (doses to about 57.7 µM), without a hit: at the highest dose activity, negative = inhibition, most hits filed as inhibitors; 0.39% of 280,000 active; note: potency is the fitted concentration of half-maximal effect; nearly all actives have a fitted effect of over 55% in size
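Compound effects on tau fibrillization are measured by Alexa 594 fluorescence polarization (ex 555, em 632 nm). K18 P301L tau is used at 15 uM with 0.24 uM labeled tracer, and 20 uM heparin induces aggregation over 6 hr at 37 C.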
USP1 inh: Inhibitors of USP1/UAF1: Primary Screen | Ubiquitin carboxyl-terminal hydrolase 1 (Homo sapiens), O94782 | recombinant USP1/UAF1, Ub-Rhodamine cleavage fluorescence | Potency, µM (titrated, usually from 57.1 µM), inactives show top-dose activity change, negative = inhibition, hits mostly inhibitors | 0.23% of 390,000 active | AID 743255, 2014; note: potency is the fitted concentration of half-maximal effect; nearly all actives have a fitted effect of over 60% in size
Target sequence (O94782 whole entry, looked up): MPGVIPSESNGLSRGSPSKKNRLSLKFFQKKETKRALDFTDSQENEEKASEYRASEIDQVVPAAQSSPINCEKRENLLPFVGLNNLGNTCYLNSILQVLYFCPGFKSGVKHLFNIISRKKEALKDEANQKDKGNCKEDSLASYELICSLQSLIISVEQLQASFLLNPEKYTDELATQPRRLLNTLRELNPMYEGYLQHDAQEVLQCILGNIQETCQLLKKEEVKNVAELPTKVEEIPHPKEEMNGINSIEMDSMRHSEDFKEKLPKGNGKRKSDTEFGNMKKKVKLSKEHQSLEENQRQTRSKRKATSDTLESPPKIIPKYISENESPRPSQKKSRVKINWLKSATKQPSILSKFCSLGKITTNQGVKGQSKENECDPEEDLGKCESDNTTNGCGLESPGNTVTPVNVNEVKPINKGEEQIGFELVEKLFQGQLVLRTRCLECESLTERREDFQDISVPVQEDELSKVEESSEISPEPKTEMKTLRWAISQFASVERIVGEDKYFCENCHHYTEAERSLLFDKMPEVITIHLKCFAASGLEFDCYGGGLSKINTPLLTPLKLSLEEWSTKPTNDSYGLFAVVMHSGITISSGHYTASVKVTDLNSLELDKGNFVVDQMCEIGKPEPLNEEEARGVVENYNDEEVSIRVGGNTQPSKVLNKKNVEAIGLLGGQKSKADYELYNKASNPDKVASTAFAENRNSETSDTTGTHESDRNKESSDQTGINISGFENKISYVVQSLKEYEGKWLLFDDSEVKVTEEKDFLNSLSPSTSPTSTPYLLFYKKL
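In this screen, compounds sit with the deubiquitinase complex (1nM) for 15 min at room temperature before Ub-Rho is added at 150nM final. Fluorescence rise is then followed for 6 reads every 60 seconds.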
Tau fluor cs: Counterscreen qHTS for Inhibitors of Tau Fibril Formation, Fluorescence Polarization. AID 1463, 2008. Potency, µM (titrated, usually from 57.7 µM), for the others: at the top dose activity change, negative = decrease. tau K18 P301L Alexa594 fluorescence, heparin fibrillization. 0.93% of 280,000 active; note: potency is the fitted concentration of half-maximal effect; nearly all actives have a fitted effect of over 55% in size
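Human K18 P301L tau (15 uM unlabeled plus 0.24 uM Alexa 594-labeled, final) in 100 mM sodium acetate pH 7 was mixed with compound and 20 uM heparin and incubated 6 hr at 37 C.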
FBPA coupling cs: qHTS Assay for Inhibitors of Fructose-1,6-bisphosphate Aldolase from Giardia Lamblia: Coupling assay counterscreen. coupling enzyme system counterscreen, AmpLite Red fluorescence. activity change, negative = inhibition, % at 58.2 µM, hits read low. 0.67% of 290,000 active. AID 2472, 2010; in the data active = activity change below about -30%
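Coupling enzymes only (glyceraldehyde-3-phosphate) + compound, at 57.5 uM final, 10 min RT; add substrate/coupling/AmpLite Red mix, 20 min RT; fluorescence ex 525/em 598 nm. Actives flag coupling-system interference.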
Tau ThT inhib: qHTS for Inhibitors of Tau Fibril Formation, Thioflavin T Binding. Potency, µM (doses to about 57.4 µM), for the others: at the top dose activity, negative = inhibition, usual class: inhibitors. 2.1% of 270,000 active. Microtubule-associated protein tau (Homo sapiens), P10636. recombinant tau K18 P301L (four-repeat tau fragment), heparin-induced fibrillization, ThT fluorescence; note: potency is the fitted concentration of half-maximal effect; nearly all actives have a fitted effect of over 55% in size
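Tau K18 P301L fragment (15 uM unlabeled plus 0.24 uM Alexa 594-labeled) in 100 mM sodium acetate pH 7 with compound, fibrillization induced by 20 uM heparin for 6 hr at 37 C. Thioflavin T (30 uM) added, fluorescence read after 1 hr (ex 450, em 510 nm).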
The depositor's hits bear a star; ? = inconclusive; · = no result shown; [ ] = dose if it differs, or a comment. Most compounds without a hit are left out; they make up all but 2.3% or so of the library. Unless noted, calls come from the whole dose curve; as a rule, active = well fitted curve in the direction sought with a large enough effect; inconclusive = small, poorly fitted or top-dose-only effect, or another doubt; inactive = no such curve, though single readings can be large; an effect the other way counts as inactive or inconclusive. % is set by controls: 0 for no effect and ±100 for the full control effect.

SMILES | Tau fibril FP | USP1 inh | Tau fluor cs | FBPA coupling cs | Tau ThT inhib
Cc1ccc(O)c(N=Cc2cccs2)c1 | ? | -16.4% | ? | -13.0 | 25.1µM*
CCOC(=O)c1ccc(NC(=O)c2cc3c(=O)n(C)c4ccccc4c3n2C)cc1 | -1.7% | -18.0% | -10.3% | · | -12.7%
Cc1oc(/N=C/c2c(O)ccc3ccccc23)c(C#N)c1C | ? | · | -29.7% | -30.4* | 17.8µM*
COc1cc2c(cc1OC)C(c1ccccc1)=NCC2 | 2.6% | -3.9% | -0.5% | 2.8 | -0.4%
CC(Nc1cc(N2CCN(S(=O)(=O)N(C)C)CC2)ccc1[N+](=O)[O-])c1ccccc1 (centres undefined) | -3.9% | -25.0% | -29.3% | -34.0* | ?
O=C(/C=C/c1ccc(O)c(O)c1)O[C@H](Cc1ccc(O)c(O)c1)C(=O)O | ? | · | 14.1µM*[quencher] | -35.1* | 12.6µM*
O=C(Nc1ccc2c(c1)nc1n2CCN(Cc2ccccc2)C1)NC1CCCCC1 | 5.2% | -5.9% | ? | -36.6* | ?
O=C(Nc1cccc(F)c1)N1CCCC2(CCN(C(=O)c3csnn3)CC2)C1 | · | · | · | 1.1 | ·
CCCCCCCCCCCCCCCCn1cc[n+](Cc2ccccc2)c1C | · | · | · | 0.0 | ·
CSc1ccc(C=NNc2ccc(S(=O)(=O)Nc3ccccc3C(=O)O)cc2[N+](=O)[O-])cc1 | · | -10.5% | · | · | ·
CCS(=O)(=O)c1nn2c(N)c(/C=C3/C=CC(=O)C(OC)=C3)c(=O)nc2s1 | -1.7% | ? | -24.1% | 9.9 | ?
O=C1C(=O)N(CNc2cccnc2)c2ccccc21 | 12.3% | -9.1% | 0.2% | -36.7* | 4.9%
CCC(OC(=O)c1nsc(Cl)c1Cl)C(=O)NCC1CCCO1 (centres undefined) | · | -2.3% | · | -2.8 | ·
CCOc1ccccc1NS(=O)(=O)c1ccc2[nH]c3c(c2c1)CCCCC3 | -8.1% | -9.5% | ? | · | 4.0%
O=C(NN=C1CCN(Cc2ccccc2)CC1)c1cc2ccccc2cc1O | 1.4% | -7.5% | ? | -12.6 | 12.6µM*
Cc1cccc(NC(=O)c2ccc(-n3cnc4cccnc43)cc2)c1C | 5.0% | -19.7% | -6.1% | · | -17.1%
COc1cc(Cl)c(NC(=O)c2cc(CN3CCCC3)on2)c(OC)c1 | 1.2% | -12.4% | -23.8% | · | -18.0%
Cc1cccc(OCC(=O)NCC(=O)N=Nc2c(O)[nH]c3ccc([N+](=O)[O-])cc23)c1 | · | -3.2% | · | -1.1 | ·
CN(C)c1ccc(/C=N/NC(=O)c2ccc3nc[nH]c3c2)cc1 | -12.4% | -17.5% | ? | 2.8 | 4.47µM*
CCOc1ccc(C2Nc3cccc4cccc(c34)N2)cc1OC | ? | -17.3% | ? | -5.4 | 3.55µM*
Nc1[nH]n2c(=O)c3c(nc2c1N=Nc1ccc(Cl)cc1)CCCC3 | -1.8% | -0.2% | -9.2% | -0.2 | 1.41µM*
COC(=O)CCC(=O)OC1(C)C(=O)C=C2C=C(CCCNC(=O)OC(C)(C)C)OC=C2C1=O (centres undefined) | 4.4% | · | -6.1% | 1.9 | -8.4%
COc1ccc(NS(=O)(=O)c2ccc3c(c2)[C@H]2C=CC[C@H]2[C@@H](c2ccc(C(=O)O)cc2)N3)cc1 | -17.4% | ? | ? | 1.8 | 25.1µM*
COc1cc(NC(=O)Nc2cccc([N+](=O)[O-])c2)cc(OC)c1 | ? | 0.9% | 14.1µM*[quencher] | -1.9 | ?
CC(=O)N(C)C1=C(N2CCOCC2)C(=O)c2ccccc2C1=O | -10.6% | ? | -16.7% | -56.1* | ?
SMILES | Tau fibril FP | USP1 inh | Tau fluor cs | FBPA coupling cs | Tau ThT inhib
COc1cccc(-c2nn(C)c3sc(C(=O)Nc4ccc5c(c4)OCCO5)cc23)c1 | 9.4% | -11.0% | 0.3% | -6.4 | -3.4%
COc1cc(OC)c(NC(=O)N2CC=C(c3c[nH]c4ccccc34)CC2)cc1Cl | ? | ? | 7.94µM*[quencher] | · | ?
COc1ccc(-c2noc(-c3ccc(N4CCOCC4)c([N+](=O)[O-])c3)n2)cc1 | -5.7% | -3.2% | -13.1% | · | 1.8%
COc1cc2c(cc1NC(=S)NC(=O)c1c(OC)cccc1OC)oc1ccccc12 | 28.2µM* | -18.7% | -21.9% | -0.6 | -1.3%
CCOC(=O)C1CCN(C(=O)Cn2nc(CC)n3c(cc4sccc43)c2=O)CC1 | 1.8% | ? | 2.8% | · | -1.7%
Cc1ccsc1/C=N/NC(=O)Cc1ccc(Cl)cc1 | -9.2% | -11.7% | -21.0% | 0.8 | -7.2%
CCc1ccc(NC(=O)c2oc3c(c2C)-c2[nH]ncc2CC3)cc1 | 13.3% | -34.3% | -15.9% | · | ?
CN(C(=O)c1cccc(NC(=O)Cc2ccc(NC(=O)C3CCCN(S(=O)(=O)c4cccc([N+](=O)[O-])c4)C3)cc2)c1)C1CCCC1 (centres undefined) | · | -25.1% | · | · | ·
CCOc1ccc(S(=O)(=O)c2c(C(=O)c3ccc(CC)cc3)cnc3ccc(C)cc23)cc1 | -12.0% | -24.6% | -17.8% | · | ?
Oc1ccccc1-c1nc(/C=C/c2ccc(F)cc2)nn1-c1ccccc1 | ? | -10.6% | -27.4% | · | -17.3%
COc1ccccc1NS(=O)(=O)c1cc([N+](=O)[O-])ccc1N/N=C/c1c[nH]c2ccccc12 | 3.8% | -10.9% | -78.0% | -10.1 | 2.82µM*
c1cncc(CNc2cc(-c3ccoc3)ncn2)c1 | · | · | · | -2.5 | ·
NC(=O)c1ccc(N2CCN(c3ccc(O)cc3)CC2)c([N+](=O)[O-])c1 | 0.9% | -2.3% | -20.6% | -9.1 | 17.8µM*
CC1CCCN(c2csc3ccccc3c2=O)C1 (centres undefined) | 6.4% | -2.0% | -19.8% | · | ?
COc1ccc(-c2oc(NC(C)=O)c(C#N)c2-c2ccc(OC)cc2)cc1 | ? | -7.7% | 15.8µM*[quencher] | 8.0 | ?
Cc1ccc(C(=O)N(Cc2ccco2)c2ccccn2)cc1 | -0.7% | -16.2% | -8.8% | · | ?
C=C/C(C)=C/[C@@]1(C)SC(=O)C(C)=C1O | -13.5% | · | -13.3% | · | -14.5%
COc1cccc(NC(=O)Nc2nnc(CC(=O)Nc3ccccc3)s2)c1 | 12.6µM* | -12.6% | ? | -1.2 | -2.7%
FC(F)(F)c1cccc(NC(=S)Nc2cccc(NC(=S)Nc3cccc(C(F)(F)F)c3)n2)c1 | 20µM* | -17.2% | 12.6µM*[quencher] | -3.0 | -3.1%
Oc1ccc(/C=N/N=C/c2ccc(O)c(O)c2)cc1O | · | -17.0% | · | -4.2 | ·
COc1ccc(C(=O)C=CNNC(=O)c2ccc(Cl)cc2)cc1 | · | -12.1% | · | -0.3 | ·
